These results are taken from PubChem BioAssay (EPA / NIEHS).

The source holds several records for some structures; these can differ, active in one and inactive in another. Activity calls are given as the source filed them. Rule for the calls: active = hit-call score of the fitted dose curve at least 0.9, where 1 is the maximum; inactive = score below 0.9.

The nature of the assay: APR_HepG2_MitoMembPot_72hr: Apredica 72-hour HepG2 Assay for Mitochondrial Membrane Potential (AID 2282917). Particulars: imaging, actives raise or lower the signal. In outline: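 Membrane potential read by MitoTracker Red CMXRos (250 nM, 30 min, pre-fixation) fluorescence imaging of HepG2 after 72 hr exposure. Ten concentrations, 0.39–200 uM, duplicate wells, 0.5% DMSO; fitted in both directions against DMSO baseline.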
Consider `O=C(O)COc1nc(Cl)c(Cl)cc1Cl`, for which the molecule was classed as inactive.
`CC(C)(C)c1ccc(CSc2cnn(C(C)(C)C)c(=O)c2Cl)cc1`: the molecule was called inactive.
Still for that read-out and setting: then `COC(=O)C(C)Oc1ccc(Oc2ccc(Cl)cc2Cl)cc1` (stereo unspecified), with “inactive”; and `CCOC(=O)C(Cl)Cc1cc(-n2nc(C)n(C(F)F)c2=O)c(F)cc1Cl` (stereo unspecified), with “inactive”; and `CC1=C(C(=O)Nc2ccccc2)SCCO1`, with “inactive”.
On the same count and under the same terms, the result for `COc1cnc(OC)n2nc(NS(=O)(=O)c3c(OCC(F)F)cccc3C(F)(F)F)nc12` reads “inactive”.
What is called AC50 is the concentration at which the activity in the assay is half-maximal. On to `CO/C=C(/C(=O)OC)c1ccccc1Oc1cc(Oc2ccccc2C#N)ncn1`, for which the AC50 was 164 µM (active) and the molecule was called inactive.
Take `CCOC(=O)CC(SP(=S)(OC)OC)C(=O)OCC` (stereo unspecified): the call was inactive.
Still for that read-out and setting: then `CC(C)Oc1cc(-n2nc(C(C)(C)C)oc2=O)c(Cl)cc1Cl`, with “inactive”; and `N#CC(CCc1ccc(Cl)cc1)(Cn1cncn1)c1ccccc1` (stereo unspecified), with “inactive”; and `Cc1c(F)c(F)c(COC(=O)C2C(/C=C(\Cl)C(F)(F)F)C2(C)C)c(F)c1F` (stereo unspecified), with “inactive”.
As for `COc1nc(C)nc(NC(=O)NS(=O)(=O)c2ccccc2Cl)n1`, the outcome was inactive.
Still for that read-out and setting: then `CCCCNC(=O)n1c(NC(=O)OC)nc2ccccc21`, with “inactive”; and `COC(=O)c1ccccc1C(=O)OC`, with “inactive”; and `COP(=S)(OC)Oc1nc(Cl)c(Cl)cc1Cl`, with “inactive”.
For the molecule `Cc1cc(Cl)ccc1OCC(=O)O`, the molecule was classed as inactive.
As for `CON(C)C(=O)Nc1ccc(Cl)c(Cl)c1`, the AC50 is 23.1 µM (active).
For `COc1ccc(C(c2ccc(OC)cc2)C(Cl)(Cl)Cl)cc1`, the molecule was classed as inactive.
Still for that read-out and setting: the result for `CCNc1nc(Cl)nc(NCC)n1` reads “inactive”; that for `CCCN(CCC)c1c([N+](=O)[O-])cc(S(N)(=O)=O)cc1[N+](=O)[O-]`, “inactive”.
